The target in one test is Albumin (Bos taurus) (UniProt P02769). Description: compounds binding labelled BSA control protein – biochemical, small-molecule microarray, Alexa647 label, 635/667 nm fluorescence, artefact control for SMM control protein annotation, profiling panel (AID 1118).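 Further: score merges 667 nm emission intensity and signal-to-noise per printed compound spot.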 Conditions: BSA-A647 binding, fluorescence 635 nm, higher = more signal.
A short description of test [1]: probe aXIP binding to arrayed compounds – biochemical, NeuroSMM set, 635/667 nm fluorescence, primary screen (AID 1119).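 Further: probe is the protein aXip251-270 applied at 1 µg/mL to compound-printed slides; binding of probe to printed compounds measured as 667 nm fluorescence plus signal to noise.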 The conditions noted are these: small-molecule microarray, higher = more signal, called active from +8 up or from −8 down.
Test [2] can be described thus: probe aNOTCH3 binding on compound microarray – biochemical, small-molecule microarray, 635/667 nm fluorescence, primary screen (AID 1120).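 Further: probe is a biotin-tagged antibody raised against NOTCH3 rather than NOTCH3 protein; score merges spot fluorescence near 667 nm with spot signal to noise.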 Conditions: higher = more signal.
Test [3] in a line: probe aNOTCH2 binding on compound microarray – biochemical, small-molecule microarray, 635/667 nm fluorescence, primary screen (AID 1121).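 Further: score merges feature fluorescence read at 667 nm with its signal to noise.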 Conditions: higher = more signal.
In test [4] the target is Carbonic anhydrase 2 (Homo sapiens) (UniProt P00918). The test can be described thus: compounds binding carbonic anhydrase 2 – biochemical, small-molecule microarray, Alexa647-labelled CAII, profiling panel (AID 1122). The conditions noted are these: CAII-A647 binding fluorescence, higher = more signal.
The nature of test [5]: COS7 lysate on small-molecule microarray, probe aHis, 635 nm (AID 1123).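 Further: z-score combines 667nm fluorescence intensity with signal-to-noise per printed compound spot.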 Conditions: COS7 cell lysate, fluorescence, higher = more signal.
Test [6] can be described thus: probe aLAP1 signal on lysate-treated microarray – cell lysate, small-molecule microarray, COS7 lysate, primary screen (AID 1124).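 Further: lysate comes from COS7 cells expressing LAP1 and is applied at 0.3 µg/mL; score merges spot fluorescence near 667 nm with signal-to-noise over triplicate slides.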 The conditions noted are these: probe aLAP1, fluorescence, higher = more signal.
The next test has as its system Sam68 (KHDRBS1). Description: compounds binding KHDRBS1 protein – biochemical, small-molecule microarray, 635 nm fluorescence, primary screen (AID 1125).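 Further: score merges 667 nm channel intensity with signal to noise over triplicate slides.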 Conditions: higher = more signal.
The test system of test [7] is Chordin-like protein 2 (CHRDL2). The test can be described thus: compounds binding chordin-like 2 – biochemical, small-molecule microarray, 635 nm fluorescence, primary screen (AID 1126).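 Further: printed compound slides probed with Chrdl2 protein at 4 µg/mL for 1 h at 4 C; score merges 667 nm emission intensity with signal to noise over three replicate slides.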 Conditions: fluorescence 635 nm, higher = more signal.
For test [8], the target named is Concanavalin-A (Canavalia ensiformis) (UniProt P02866). The test can be described thus: compounds binding concanavalin A lectin – biochemical, small-molecule microarray, Alexa647 label, 635 nm, artefact control for SMM control protein annotation, primary screen (AID 1127).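 Further: z combines 667 nm emission intensity with signal-to-noise across three replicate slides.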 Conditions: ConA-A647 binding fluorescence, higher = more signal.
Chain of Concanavalin-A (Canavalia ensiformis) (P02866 whole entry, looked up): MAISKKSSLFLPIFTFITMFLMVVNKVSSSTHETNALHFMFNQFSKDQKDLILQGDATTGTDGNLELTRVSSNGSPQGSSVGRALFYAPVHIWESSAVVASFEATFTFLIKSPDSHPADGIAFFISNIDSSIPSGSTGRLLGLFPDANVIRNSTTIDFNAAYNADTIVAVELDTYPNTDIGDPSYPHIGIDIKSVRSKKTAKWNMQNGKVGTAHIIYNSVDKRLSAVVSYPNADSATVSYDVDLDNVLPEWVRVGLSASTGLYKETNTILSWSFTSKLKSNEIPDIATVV

Active and inactive are the calls of the source.

Chain of Albumin (Bos taurus) (P02769 whole entry, looked up): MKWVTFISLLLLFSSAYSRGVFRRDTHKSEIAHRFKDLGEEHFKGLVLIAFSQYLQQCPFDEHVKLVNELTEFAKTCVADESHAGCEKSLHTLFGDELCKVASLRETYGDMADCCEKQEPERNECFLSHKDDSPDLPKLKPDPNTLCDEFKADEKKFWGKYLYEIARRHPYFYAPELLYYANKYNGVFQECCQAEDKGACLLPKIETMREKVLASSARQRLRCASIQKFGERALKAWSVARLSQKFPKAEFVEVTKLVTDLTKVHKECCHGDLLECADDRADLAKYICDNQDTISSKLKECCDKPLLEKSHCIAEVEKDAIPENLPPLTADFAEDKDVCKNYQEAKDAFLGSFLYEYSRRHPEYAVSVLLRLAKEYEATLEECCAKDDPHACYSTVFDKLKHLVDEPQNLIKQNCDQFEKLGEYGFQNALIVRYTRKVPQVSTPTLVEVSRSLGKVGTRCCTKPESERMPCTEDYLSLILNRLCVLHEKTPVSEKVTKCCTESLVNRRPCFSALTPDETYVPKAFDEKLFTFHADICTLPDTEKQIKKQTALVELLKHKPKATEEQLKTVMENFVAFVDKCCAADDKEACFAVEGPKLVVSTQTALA

Take `C=CCC(OC(C)=O)[C@@H]1[C@@H](N(Cc2cc3ccccc3o2)C(=O)c2cccc3ccccc23)c2cc(OCCCO)ccc2N1C(=O)c1ccc(-c2ccccc2)cc1` (stereo not given in full): the composite z-score with Albumin (Bos taurus) was 0.236; in [2], 0.0779; in test [3], -0.113; in test [4], -0.0159; in test [5], 0.317; in [6], -0.187. Besides, the composite z-score was 0.195 in the test on Sam68 (KHDRBS1), 0.107 in [7] and -0.505 in test [8]. The composite Z-score in test [1] was -0.418 (inactive).
Regarding `CC(C)C[C@@H]1NC(=O)[C@@H]2C[C@H](C(=O)O)[C@H](c3cccc(OCCO)c3)N2C1=O`, the composite z-score with Albumin (Bos taurus) is -0.494; in test [2] it was -0.204; in [3], -0.164; in test [4] it was 0.673; in [5], 1.78; in test [6] it was 0.283. The composite z-score with Sam68 (KHDRBS1) is -0.0754; in [7] it was 0.707; in test [8], 0.684. Further, the composite Z-score in test [1] was -0.303 (inactive).
As to `C=CCOC(=O)[C@H]1[C@@H]2C(=O)O[C@@H](c3ccccc3)[C@@H](c3ccccc3)N2[C@@H](c2ccc(OCCOC(=O)[C@H]3C[C@H]4C(=O)N[C@@H](CCCCN(C)C)C(=O)N4[C@H]3c3ccc(O)cc3)cc2)[C@]12C(=O)Nc1ccc(I)cc12`, the composite z-score with Albumin (Bos taurus) was 0.412; in test [2] it was 0.282; in test [3], -0.0028; in test [4] it was 0.493; in test [5], 1.45; in [6] it was 0.651. For the same molecule, the composite z-score was found to be 1.31 in the test on Sam68 (KHDRBS1), 1.18 in [7] and 1.15 in [8]. Moreover, the composite Z-score in [1] is 0.432 (inactive).
Turning to `CC(C)C(=C=CC[C@@H](O)c1ccc(OCCO)cc1)C[C@@H](O)COCc1ccccc1`, the composite z-score is 0.531 with Albumin (Bos taurus); 0.0744 in test [2]; -0.105 in test [3]; 0.624 in test [4]; 0.924 in test [5]; 0.664 in test [6]. For the same molecule, the composite z-score was 1.19 in the test with Sam68 (KHDRBS1), 0.325 in test [7] and -0.625 in test [8]. Also, in [1], the composite Z-score is -0.114 (inactive).
Consider `Oc1ccc2cc[n+](Cc3sc4ccccc4c3Cl)cc2c1`, for which the composite z-score with Albumin (Bos taurus) is -0.49; in [2] it was 0.0854; in [3], -0.0694; in test [4], 0.888; in test [5], 2.88; in [6] it was 1.07. The composite z-score was -0.702 in the test on Sam68 (KHDRBS1), 0.617 in test [7] and 0.376 in test [8]. Besides, the composite Z-score in test [1] was 0.598 (inactive).
In the case of `O=C1C2C=CC(C(O)CCc3ccccc3)N(Nc3ccccc3F)C2C(=O)N1c1ccccc1` (stereo not given), the composite z-score was 0.955 in the test with Albumin (Bos taurus); 0.331 in test [2]; -0.0677 in test [3]; 0.755 in [4]; 2.69 in test [5]; 0.185 in test [6]. Also, the composite z-score in the test on Sam68 (KHDRBS1) is 1.22; in test [7] it was -0.47; in [8], 0.893. For the same molecule, the composite Z-score in [1] is -0.585 (inactive).
In the case of `CCC[C@@H]1C[C@@]1(CCC)[C@@H](NS(=O)(=O)c1cccc2cccnc12)c1ccc(Cl)cc1`, the composite z-score was 0.659 with Albumin (Bos taurus); 0.0496 in test [2]; -0.106 in test [3]; 0.457 in test [4]; 1.81 in [5]; -0.119 in [6]. The composite z-score is 0.403 in the test on Sam68 (KHDRBS1), -0.955 in test [7] and 0.492 in test [8]. The composite Z-score in [1] was -0.421 (inactive).
With `O=C1NC(=O)C2C1C=CC(C(O)c1cc(C(F)(F)F)cc(C(F)(F)F)c1)N2Nc1ccccn1` (stereo not given), the composite z-score with Albumin (Bos taurus) was 0.0063; in [2], -0.0972; in test [3] it was -0.0486; in test [4], 0.673; in test [5], 2.15; in [6], 0.536. The composite z-score in the test with Sam68 (KHDRBS1) stood at 0.079; in [7] it was 0.673; in [8], 0.297. The composite Z-score in test [1] was 0.416 (inactive).
Consider `COC(=O)C(CC#Cc1ccc2c(c1)[C@]1(C(=O)N2)[C@H](c2ccc(OCCO)cc2)N2[C@H](c3ccccc3)[C@H](c3ccccc3)OC(=O)[C@H]2[C@@H]1C(=O)Nc1nc2ccccc2s1)C(=O)OC`, for which the composite z-score in the test with Albumin (Bos taurus) is 0.959; in [2], 0.0038; in test [3], -0.183; in test [4], 0.546; in test [5] it was 2.4; in [6] it was -0.065. Besides, the values for the composite z-score (with Sam68 (KHDRBS1); in test [7]; in test [8]) were 1.31, 0.326 and 1.16, respectively. The composite Z-score in test [1] was -0.0045 (inactive).
On to `CCCC[C@H]1OB(O)C[C@H]2C1=C(COC)Cn1c(=O)n(-c3ccccc3)c(=O)n12`, for which the composite z-score with Albumin (Bos taurus) is 0.0697; in [2], -0.0903; in test [3] it was -0.172; in test [4], -0.185; in [5] it was 0.56; in [6] it was 0.0521. Also, the composite z-score was 0.439 in the test with Sam68 (KHDRBS1), 0.432 in test [7] and -0.317 in test [8]. Further, the composite Z-score in [1] was -0.166 (inactive).
Take `CN(C)C(=O)[C@@]1(CCS(=O)(=O)c2ccccc2)COC(c2ccc(OCCCO)cc2)=N1`: the composite z-score in the test with Albumin (Bos taurus) was 0.401; in test [2], 0.125; in [3] it was -0.0406; in test [4], 0.813; in test [5], 2.28; in test [6] it was 0.441. Besides, the figures for the composite z-score (with Sam68 (KHDRBS1); in test [7]; in test [8]) were 0.203, -0.466 and 0.469, respectively. The composite Z-score in test [1] is 0.319 (inactive).
Consider `CC(C)CNC(=O)[C@@]1(Cc2ccccc2I)c2ccccc2C(=O)N(C2CCCCC2)[C@H]1c1ccc(CO)cc1`, for which the composite z-score with Albumin (Bos taurus) was 0.82; in test [2], -0.139; in [3], -0.0432; in test [4], 0.619; in test [5], 2.1; in [6], 2.06. Also, the composite z-score was 0.342 with Sam68 (KHDRBS1), 0.133 in test [7] and 0.565 in test [8]. Moreover, the composite Z-score in test [1] was 2.21 (inactive).
With `CN(C)C(=O)[C@]1(Cc2ccccc2N=[N+]=[N-])N=C(c2ccc(OCCCO)cc2)O[C@@H]1c1ccccc1N=[N+]=[N-]`, the composite z-score with Albumin (Bos taurus) stood at 0.872; in [2] it was 0.201; in [3], 0.134; in test [4], 0.556; in [5] it was 2.85; in test [6], 0.274. Also, the composite z-score is 1.29 in the test with Sam68 (KHDRBS1), -0.206 in test [7] and 1.14 in test [8]. In [1], the composite Z-score is -1.05 (inactive).
As to `C=C(/C(=C/C[C@H](OC(C)=O)c1ccc(CO)o1)c1cc(C(=O)OC)ccc1OC)C(C)C`, the composite z-score with Albumin (Bos taurus) is 0.222; in [2], -0.0328; in test [3], -0.148; in [4] it was 0.646; in [5], 0.356; in test [6], -0.185. Further, the composite z-score with Sam68 (KHDRBS1) is 0.271; in test [7], -0.649; in test [8] it was -0.237. In test [1], the composite Z-score was 0.72 (inactive).
`COc1ccc([Si](C)(C)[C@@H]2[C@@H](CCO)O[C@]3(C(=O)N(Cc4ccc(N(C=O)c5ccccc5)cc4)c4ccccc43)[C@H]2C)cc1`: the composite z-score with Albumin (Bos taurus) is 0.842; in test [2], 0.0842; in [3] it was -0.0621; in [4], 0.285; in test [5], 0.313; in test [6], -0.456. Besides, the composite z-score in the test with Sam68 (KHDRBS1) is 0.495; in test [7] it was -0.402; in test [8], 0.786. Further, the composite Z-score in test [1] was -0.119 (inactive).
Regarding `CCCCCN1CC=CC23O[C@@H]4/C=C\CCC(C)OC(=O)C4[C@H]2C(=O)N(C(C)CO)[C@@H]3C1=O` (stereo not given in full), the composite z-score is -0.671 in the test with Albumin (Bos taurus); -0.127 in test [2]; -0.14 in test [3]; 0.536 in [4]; -0.0346 in test [5]; 0.169 in [6]. For the same molecule, the results for the composite z-score (in the test with Sam68 (KHDRBS1); in [7]; in [8]) were 0.579, -0.388 and -0.211, respectively. Also, in test [1], the composite Z-score was -0.275 (inactive).
